Reference: article PMC12670160, “A drug-repurposing screen of FDA- and EMA-approved drugs identifies two NF-κB inhibitors active against eumycetoma” (Journal of Antimicrobial Chemotherapy, 2025)
Structures can show the parent of a compound that is named as a salt. Where two headings read alike, the source gives them in different places. Screen size: about 5,300 compounds; about 130 (2.5%) showed an effect of 50% or more. Only a selection was taken, and strong results are over-represented in it overall. Peptide text beside a SMILES is read from it.

System: M. mycetomatis strain mm55
Conditions: primary screen, metabolic activity vs growth control, 96 h, 2 µM, inhibitor

SMILES | % viability [%] | % viability (Madurella mycetomatis metabolic activity at 2µM (%)) [%]
NCCNc1ccc(NCCN)c2c1C(=O)c1ccncc1C2=O.O=C(O)/C=C\C(=O)O.O=C(O)/C=C\C(=O)O [ONC0000916, pixantrone dimaleate] | 85.22 | 
FC(F)(F)c1ccc(CNc2ccc(Cc3c[nH]c4ncccc34)cn2)cc1 [ONC0002656, plx647] | 82.24 | 
c1ccc2c(Cc3c[nH]c4ccccc34)c[nH]c2c1 [ONC0003447, diindolylmethane] | 68.22 | 
CO[C@H]1CC[C@H](N(c2cc(C3=CCCCC3)sc2C(=O)O)C(=O)[C@H]2CC[C@H](C)CC2)CC1 [ONC0000943, vch916] | 78.62 | 
c1ccc(-c2ncc(CN3CCN(c4ncccn4)CC3)[nH]2)cc1 [ONC0000007, ngd941] | 130.5 | 
CCOC(=O)c1ccccc1OC(=O)CCCCCCCC(=O)Oc1ccccc1C(=O)OCC [ONC0003554, tu2100] | 98.87 | 
CC(C)CC1NC(=O)C(C(C)C)NC(=O)C2CCCN2C(=O)C(CC(=O)O)NC(=O)C(Cc2c[nH]c3ccccc23)NC1=O (stereo not shown) [ONC0004583, bq123] (cyclo(DPVLW); configuration not given here) | 106.9 | 
Cc1ccc(-c2ncccn2)c(C(=O)N2C[C@H](COc3ccc(F)cn3)CC[C@H]2C)c1 [ONC0005570, filorexant] | 73.84 | 
Cc1ccnc(NC(=O)C(C)c2cccc(C(=O)c3ccccc3)c2)c1 (stereo not shown) [ONC0003716, piketoprofen] | 97.11 | 
CC[C@H](c1ccc(O)cc1)[C@@H](CC)c1ccc(O)cc1 [ONC0003849, hexestrol] | 49.29 | 
CCc1cc(-c2n[nH]c(C)c2-c2ccc3c(c2)OCCO3)c(O)cc1O [ONC0003616, cct018159] | 49.48 | 
CC(C)(N)CC12CC3CC(CC(C3)C1)C2 [ONC0004056, somantadine] | 120.7 | 
N[C@@H](CC(=O)N1CCn2c(nnc2C(F)(F)F)C1)Cc1n[nH]c2c(F)c(F)ccc12 [ONC0001660, pk44 phosphate] | 33.36 | 
Cc1cc(CCC[C@H](CC(=O)NO)C(=O)N[C@H](C(=O)N[C@H](C)c2ccccc2)C(C)(C)C)ccc1-c1ccccc1 [ONC0002525, uk356618] | 62.33 | 
C/C(O)=C(\C#N)C(=O)Nc1ccc(C(F)(F)F)cc1 [ONC0000878, teriflunomide] | 64.9 | 
CC(C)(C)c1ccc(-c2nc3c(N4CCN(Cc5ccc6nccnc6c5)CC4)cccc3[nH]2)cc1 [ONC0001828, way207024] | 97.56 | 
C[C@]12CC[C@@H]3c4ccc(O)cc4CC[C@H]3[C@@H]1CC[C@@H]2OC(=O)CCC1CCCC1 [ONC0000738, estradiol cypionate] | 84.11 | 
Nc1c[n+](N2CCOCC2)no1 [ONC0003799, linsidomine] | 49.48 | 
N[C@H](CSC(c1ccccc1)(c1ccccc1)c1ccccc1)C(=O)O [ONC0001742, strityllcysteine] | 48.39 | 
C=CCOC(Cn1ccnc1)c1ccc(Cl)cc1Cl (stereo not shown) [ONC0005416, enilconazole sulfate] | 2.508 | 
Clc1ccc(C(Cn2ccnc2)OCc2ccc(Sc3ccccc3)cc2)c(Cl)c1 (stereo not shown) [ONC0004926, fenticonazole nitrate] | 131.8 | 

SMILES | % viability [%] | % viability (Madurella mycetomatis metabolic activity at 2µM (%)) [%]
CCCCCCCCCCCCOCCOCCOCCOCCOCCOCCOCCOCCOCCO [ONC0002139, polidocanol] | 78.72 | 
N=C(N)/N=C(\N)N1CCOCC1 [ONC0005372, moroxydine hydrochloride] | 114.7 | 
O=C(O)CC(O)(CC(=O)O)C(=O)O.[Li].[Li].[Li] [ONC0004255, lithium citrate hydrate] | 60.67 | 
CC(=O)[C@@]12OC(C)(c3ccccc3)O[C@@H]1C[C@H]1[C@@H]3CCC4=CC(=O)CC[C@]4(C)[C@H]3CC[C@@]12C (stereo partly shown) [ONC0002369, algestoneacetophenide] | 99.76 | 
CC(=O)NC1[C@@H](O)OC(CO)[C@@H](O)[C@H]1O (stereo partly shown) [ONC0002960, nacetylmannosamine] | 104.5 | 
C[C@H]1c2cccc(O)c2C(=O)C2C(=O)[C@]3(O)C(=O)C(C(N)=O)C(=O)[C@@H](N(C)C)[C@@H]3[C@@H](O)[C@@H]21 (stereo partly shown) [ONC0000682, doxycycline hydrochloride] | 94.49 | 
Cc1nc2ccc(CN(C)c3ccc(C(=O)N[C@@H](CCC(=O)O)C(=O)O)s3)cc2c(=O)[nH]1 [ONC0004884, raltitrexed tomudex] | 134.6 | 
CN1CCC2=C(C1)C(c1ccccc1)c1ccccc12 (stereo not shown) [ONC0001922, phenindamine] | 47.96 | 
N=C(N)c1cc2ccc(OC(=O)c3cccs3)cc2s1 [ONC0004238, bcx 1470 methanesulfonate] | 62.8 | 
Nc1ccc(C(=O)Oc2ccccc2)c(O)c1 [ONC0003304, phenyl aminosalicylate] | 56.4 | 
CCCCCC(O)c1cccc(OCc2ccc3ccccc3n2)c1 (stereo not shown) [ONC0005481, rev5901 l655238] | 92.78 | 
CN1C/C=C/CCOc2cccc(c2)-c2ccnc(n2)Nc2cccc(c2)C1 [ONC0001026, sb1317] | 86.64 | 
Cc1cccc(Oc2nc3c(C)cccn3c(=O)c2/C=C(\C#N)c2nc3ccccc3s2)c1 [ONC0001281, ccg63802] | 68.65 | 
CSC[C@H](N)C(=O)O [ONC0003388, smethylcysteine] | 83.56 | 
[H]/N=C(/N)N/C(=N/[H])NCCc1ccccc1 [ONC0000619, phenformin hydrochloride] | 104.4 | 
Cc1ccc(S(=O)(=O)/C=C/C#N)cc1 [bay117082] | 112.1 | 
CO[C@H]1CC[C@H](N2C(=O)CNc3ncc(-c4ccc(C(C)(C)O)nc4)nc32)CC1 [ONC0001106, cc223] | 54.41 | 
Cl.O=C(c1ccc(-c2ccc(Cl)cc2)o1)N(Cc1ccccn1)c1ccc(N2CCNCC2)cc1 [ONC0002178, mk2in1 hydrochloride] | 65.24 | 
CCCCCCCCCCCCCCOS(=O)(=O)O [ONC0003317, sodium tetradecyl sulfate] | 84.61 | 
CN(C)CC/C=C1/c2ccccc2COc2ccc(CC(=O)O)cc21 [ONC0004990, olopatadine hydrochloride opatanol] | 101 | 
CCNCC(O)c1cccc(O)c1 (stereo not shown) [ONC0003685] | 42.26 | 

SMILES | % viability [%] | % viability (Madurella mycetomatis metabolic activity at 2µM (%)) [%]
CCOC(=O)NNc1ccc(N(CC)CC(C)O)nn1 (stereo not drawn) [ONC0001944, cadralazine] | 72.29 | 
C/C(=C\c1csc(C)n1)[C@H]1C[C@@H]2O[C@]2(C)CCC[C@H](C)[C@H](O)[C@@H](C)C(=O)C(C)(C)[C@H](O)CC(=O)O1 [ONC0004615, patupilone epo906 epothilone b] | 75.3 | 
O=C(NCc1cccc(O)c1)Nc1nc(-c2ccncc2)cs1 [ONC0005121, rki1447] |  | 69.4
CCOc1ccc2nc(SCCN3CCOCC3)[nH]c2c1 [ONC0001849, fabomotizole hydrochloride] | 108.3 | 
CC[C@@]1(O)C(=O)OCc2c1cc1n(c2=O)Cc2cc3c(N)cccc3nc2-1 [ONC0005467, 9aminocamptothecin] | 102.4 | 
O=C(Nc1ccc(C(O)(C(F)(F)F)C(F)(F)F)cc1)c1ccc(C(F)(F)F)cc1 [ONC0000412, sr1078] | 46.34 | 
N=C(N)c1ccc(/C=C/c2ccc(C(=N)N)cc2O)cc1 [ONC0003463, hydroxystilbamidine] | 43.6 | 
N#C/C(=C1/SC[C@@H](c2ccc(Cl)cc2Cl)S1)n1ccnc1 [Luliconazole] | 0.7126 | 
CN1CCN2c3c(cccc31)[C@@H]1CN(CCCC(=O)c3ccc(F)cc3)CC[C@@H]12 [ONC0001244, lumateperone tosylate] | 56.09 | 
O=C(Nc1ccc([N+](=O)[O-])cc1Cl)c1cc(Cl)ccc1O [niclosamide] | 70.84 | 
Cc1ccc(-c2ccc(C)cn2)nc1 [ONC0002143, abametapir] | 65.91 | 
Clc1ccc(COC(Cn2ccnc2)c2ccc(Cl)cc2Cl)cc1 (stereo not shown) [ONC0000666, econazole nitrate] | 102.4 | 
C[C@H]1OC(O)[C@H](O)[C@H](O)[C@H]1O (stereo partly drawn) [ONC0004779, l rhamnose monohydrate] | 103.9 | 
COC(=O)Nc1nc2ccc([S+]([O-])c3ccccc3)cc2[nH]1 (stereo not drawn) [ONC0004180, oxfendazole] | 72.44 | 
O=C(O)C=C1NN(Cc2nc3cc(C(F)(F)F)ccc3s2)C(=O)c2ccccc21 [ONC0005526, zopolrestat] | 123.5 | 
C/C=C(\C)C(=O)O[C@H]1[C@H](OC(C)=O)[C@@]2(CO)C(CC1(C)C)C1=CCC3[C@@]4(C)CCC(O[C@@H]5O[C@H](C(=O)O)[C@@H](O[C@@H]6O[C@H](CO)[C@@H](O)[C@H](O)[C@H]6O)[C@H](O)[C@H]5O[C@@H]5O[C@H](CO)[C@@H](O)[C@H](O)[C@H]5O)[C@](C)(CO)C4CC[C@@]3(C)[C@]1(C)C[C@H]2O (stereo partly drawn) [ONC0002310, escin] | 67.54 | 
CC/C=C\C/C=C\C/C=C/C/C=C\C/C=C\C/C=C\CCC(=O)OCC [ONC0002811] | 151.6 | 
C#C[C@]1(OC(=O)CCCCCC)CC[C@H]2[C@@H]3CCC4=CC(=O)CC[C@@H]4[C@H]3CC[C@@]21C [ONC0000267, norethisterone enanthate] | 63.38 | 
Clc1ccc(C(Cn2ccnc2)OCc2c(Cl)cccc2Cl)c(Cl)c1 (stereo not shown) [Isoconazole nitrate (Travogen), Isoconazole nitrate] | 2.362 | 
